The subject of one assay is DIO1 (gene 1733). In words: CCTE_GLTED_hDIO1: CCTE's human Deiodinase 1 (DIO1) Inhibition Assay, Great Lakes Toxicology and Ecology Division (GLTED) Lab (AID 2283987; active means hit-call score of the fitted dose curve at least 0.9, where 1 is the maximum;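 further: isolated human DIO1 enzyme in a cell-free setup rather than cells; enzyme activity read as free iodide liberated from substrate via Sandell-Kolthoff colorimetry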). In short, it runs like this:
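Inhibition read as reduced iodide release: after 3 h of human DIO1 with chemical, free iodide is quantified colorimetrically (Sandell-Kolthoff cerium/arsenic reaction). Triplicate plates, DMSO baseline.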

A short description of assay [1]: CCTE_Shafer_MEA_acute_spike_number: CCTE's Neural Acute Assay for Total Number of Spikes, Shafer Lab (AID 2284008).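 On AC50: curve fitted for decrease in spike count so AC50 reflects inhibitors.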 In short, it runs like this:
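Total spike count from 40 min recordings before and during compound exposure (0.03-40 uM), given as per-well percent change. Cortical cultures from rat, DIV 13 or 15, 37 C; adaptive detection threshold 8x rms noise.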

Assay [2] in a line: CCTE_Shafer_MEA_acute_firing_rate_mean: CCTE's Neural Acute Assay for Mean Firing Rate, Shafer Lab (AID 2284009).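 Further: analyzed for loss of signal so actives lower firing rate relative to DMSO.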 In short, it runs like this:
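Primary rat cortical neurons on 16-electrode MEA wells were exposed on DIV 13 or 15 to compound (0.03-40 uM). Spike counts per recording time, averaged over electrodes, were compared between 40-min baseline and 40-min post-exposure recordings as percent change.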

Assay [3] can be described thus: CCTE_Shafer_MEA_acute_burst_number: CCTE's Neural Acute Assay for Single-Electrode Bursts, Shafer Lab (AID 2284013). In short, it runs like this:
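Primary rat cortical neurons on 16-electrode MEA wells, DIV 13 or 15, exposed to compound (0.03-40 uM; ≥3 wells); 40-min recordings at 37 C before and after treatment. Burst count expressed as percent change from baseline, DMSO as negative control.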

Assay [4] in a line: CCTE_Shafer_MEA_acute_burst_duration_mean: CCTE's Neural Acute Assay for Mean Burst Duration, Shafer Lab (AID 2284014).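 Further: hits are decreases in mean burst duration relative to DMSO controls.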 In short, it runs like this: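 Mean burst duration was compared between a 40 min baseline and a 40 min recording in the presence of compound (0.03-40 uM, 37 C), giving percent change per well. Cultures were rat cortical neurons at DIV 13 or 15; wells needed ≥10 active electrodes.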

The nature of assay [5]: CCTE_Shafer_MEA_acute_per_burst_spike_number_mean: CCTE's Neural Acute Assay for Average Number of Spikes Per Burst, Shafer Lab (AID 2284015).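 Further: hits are decreases in mean spikes per burst versus baseline.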 The procedure, abridged: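 Percent change in mean spikes per single-electrode burst is compared between a 40 min baseline and a 40 min recording with compound (0.03-40 uM). Cultures were rat cortical neurons on MEA plates at DIV 13 or 15, recorded at 37 C, with DMSO as the negative control.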

Assay [6] can be described thus: CCTE_Shafer_MEA_acute_interburst_interval_mean: CCTE's Neural Acute Assay for Mean Interburst Interval, Shafer Lab (AID 2284016).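 Further: percent change of mean interburst interval versus each well's own pre-dose baseline; curves fitted for decrease in interburst interval relative to DMSO.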 In short, it runs like this: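 Percent change in mean single-electrode interburst interval was calculated per well from 40 min recordings before and after compound (0.03-40 uM). Recordings were made at 37 C on rat cortical cultures at DIV 13 or 15, with spikes detected at 8x rms threshold.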

Assay [7] in a line: CCTE_Shafer_MEA_acute_burst_percentage_mean: CCTE's Neural Acute Assay for Percentage of Spikes in a Burst, Shafer Lab (AID 2284017).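 On AC50: curve fitted for loss of signal so potency reflects decreased burst percentage.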 The procedure, abridged:
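Well-level mean burst percentage from a 40-min recording after compound (0.03-40 uM) expressed as percent change from a 40-min baseline at 37C. Cultures: primary rat cortical neurons on MEA, dosed on DIV 13 or 15; fitted downward relative to DMSO.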

Assay [8] is described as follows: CCTE_Shafer_MEA_acute_burst_percentage_std: CCTE's Neural Acute Assay for Standard Deviation of Burst Percentage, Shafer Lab (AID 2284018).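 Further: fitted in the negative direction so actives lower burst percentage SD.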 In short, it runs like this:
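Value is percent change from baseline in the across-electrode SD of spikes-in-bursts percentage, wells with >/= 10 active electrodes. Acute 40-min exposure to 0.03-40 uM on DIV 13 or 15 rat cortical cultures, recorded at 37 C after 40-min baseline.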

Assay [9] can be described thus: CCTE_Shafer_MEA_acute_per_network_burst_spike_number_mean: CCTE's Neural Acute Assay for Average Number of Spikes in a Network Burst, Shafer Lab (AID 2284019).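 On AC50: curve fitted for loss of signal so actives reduce spikes per network burst.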 In short, it runs like this:
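Percent change from baseline in mean spikes per network burst, spikes detected at 8x rms noise. Each compound at 0.03-40 uM in at least three wells of rat cortical cultures, recorded 40 min before and 40 min during exposure.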

A short description of assay [10]: CCTE_Shafer_MEA_acute_per_network_burst_spike_number_std: CCTE's Neural Acute Assay for Standard Deviation of Number of Spikes in a Network Burst, Shafer Lab (AID 2284020).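 Further: fitted for decrease in spike-number SD versus DMSO so actives lower it.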 In short, it runs like this: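 Endpoint: percent change from 40 min baseline in standard deviation of spikes per network burst, after 40 min compound exposure (0.03-40 uM, 37 C). Cortical rat neurons on MEA at DIV 13 or 15; spikes detected at 8x rms noise, 300-5000 Hz band-pass.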

Assay [11] can be described thus: CCTE_Shafer_MEA_acute_per_network_burst_electrodes_number_mean: CCTE's Neural Acute Assay for Mean Number of Electrodes in a Network Burst, Shafer Lab (AID 2284021).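 Further: curves fitted for decreases only so hits reduce electrodes per burst.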 The procedure, abridged: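 Percent change from baseline was computed as mean electrode count per network burst, comparing 40 min recordings before and during compound (0.03-40 uM) exposure. Cultures were rat cortical neurons at DIV 13 or 15, recorded on MEAs at 37 C with an adaptive 8x rms threshold.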

The nature of assay [12]: CCTE_Shafer_MEA_acute_network_burst_percentage: CCTE's Neural Acute Assay for Percentage of Network Bursts, Shafer Lab (AID 2284022).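 Further: curves fitted for loss so actives lower network burst percentage.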 In short, it runs like this: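 Network burst percentage (spikes in network bursts divided by total spikes) recorded at 37 C over 40 min baseline and 40 min after compound, 0.03-40 uM, in rat cortical cultures at DIV 13 or 15. Analysed as percent change from baseline versus DMSO.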

Assay [13] addresses Nucleoli Translocation, AR (gene 367) (UniProt P10275). In words: UPITT_HCI_U2OS_AR_TIF2_Nucleoli_Agonist: University of Pittsburgh U2OS Androgen Receptor-Transcriptional Intermediary Factor 2 (AR-TIF2) Agonism High Content Imaging Assay for Nucleoli Translocation (AID 2283998; active means hit-call score of the fitted dose curve at least 0.9, where 1 is the maximum). In short, it runs like this:
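Nucleolar translocation of AR-RFP, with TIF2-GFP coexpressed in human osteosarcoma U2OS, imaged by high-content fluorescence. Compounds tested singly at 20 uM final, confirmed in triplicate, then titrated 0.195–50 uM final; gain-of-signal relative to DMSO.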

For assay [14], the target named is Ratio of Nucleoli Translocation and Cytoplasm, AR (gene 367) (UniProt P10275). Briefly: UPITT_HCI_U2OS_AR_TIF2_Nucleoli_Cytoplasm_Ratio_Antagonist: University of Pittsburgh U2OS Androgen Receptor-Transcriptional Intermediary Factor 2 (AR-TIF2) Antagonism High Content Imaging Assay for Ratio of Nucleoli Translocation and Cytoplasm (AID 2283999; active means hit-call score of the fitted dose curve at least 0.9, where 1 is the maximum;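 further: antagonists lower the DHT-driven ratio of nucleolar to cytoplasmic red signal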). The procedure, abridged: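 Compounds were added to U2OS cells carrying red-fluorescent AR and green-fluorescent TIF2, first at 20 uM, with hits confirmed in triplicate and titrated from 0.195 to 50 uM. Nucleolar versus cytoplasmic AR-RFP fluorescence was then quantified by imaging, with analysis relative to DHT.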
Ratio of Nucleoli Translocation and Cytoplasm, AR (gene 367), sequence (P10275 whole entry, looked up): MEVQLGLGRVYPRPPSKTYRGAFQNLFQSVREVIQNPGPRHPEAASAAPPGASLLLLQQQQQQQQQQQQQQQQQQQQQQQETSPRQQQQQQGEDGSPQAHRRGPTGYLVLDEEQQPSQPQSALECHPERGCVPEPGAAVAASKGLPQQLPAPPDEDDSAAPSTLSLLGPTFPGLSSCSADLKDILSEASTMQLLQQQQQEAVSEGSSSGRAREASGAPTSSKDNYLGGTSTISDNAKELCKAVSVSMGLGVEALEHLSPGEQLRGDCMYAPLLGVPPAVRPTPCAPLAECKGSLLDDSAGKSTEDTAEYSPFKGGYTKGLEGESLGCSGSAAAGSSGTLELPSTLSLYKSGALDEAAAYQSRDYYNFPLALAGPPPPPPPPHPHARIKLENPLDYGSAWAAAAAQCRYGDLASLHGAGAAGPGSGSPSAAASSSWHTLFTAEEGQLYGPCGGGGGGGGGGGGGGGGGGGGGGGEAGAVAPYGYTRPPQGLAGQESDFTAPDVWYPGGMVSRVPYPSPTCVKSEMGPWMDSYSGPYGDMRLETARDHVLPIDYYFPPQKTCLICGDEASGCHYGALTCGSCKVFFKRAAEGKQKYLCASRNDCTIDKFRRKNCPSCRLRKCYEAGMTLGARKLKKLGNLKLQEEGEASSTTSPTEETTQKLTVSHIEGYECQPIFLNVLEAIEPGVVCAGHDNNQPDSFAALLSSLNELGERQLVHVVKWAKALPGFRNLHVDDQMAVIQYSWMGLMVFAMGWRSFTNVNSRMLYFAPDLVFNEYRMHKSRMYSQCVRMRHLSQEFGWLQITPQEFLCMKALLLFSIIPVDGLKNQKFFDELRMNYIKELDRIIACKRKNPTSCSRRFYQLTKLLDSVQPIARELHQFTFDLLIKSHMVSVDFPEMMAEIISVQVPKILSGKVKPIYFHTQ

Assay [15] is described as follows: CCTE_Harrill_HTTr_Viability_MCF7: CCTE's 6-hour Cell Viability Assessment for the High-Throughput Transcriptomics (HTTr) Platform, in MCF-7 cells cultured in DMEM + 10% fetal bovine serum, Harrill Lab (AID 2284010). In short, it runs like this: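 Read-out is propidium iodide gain of signal by high-content imaging, reflecting membrane integrity loss. Measurements are taken 6 h after dosing, eight concentrations per chemical, with DMSO serving as baseline for bidirectional curve fitting.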

The nature of assay [16]: CCTE_Harrill_HTTr_Apoptosis_MCF7: CCTE's 6-hour Apoptosis Assessment for the High-Throughput Transcriptomics (HTTr) Platform, in MCF-7 cells cultured in DMEM + 10% fetal bovine serum, Harrill Lab (AID 2284011). In short, it runs like this: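 High-content imaging of CellEvent Caspase 3/7 Green signal follows a six-hour exposure, with eight concentrations per chemical. MCF-7 cells grown in DMEM plus 10% fetal bovine serum; activity fitted in both directions against DMSO.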

Assay [17] is described as follows: CCTE_Harrill_HTTr_CellCount_MCF7: CCTE's Cell Proliferation Assessment for the High-Throughput Transcriptomics (HTTr) Platform, Harrill Lab (AID 2284012; active means hit-call score of the fitted dose curve at least 0.9, where 1 is the maximum;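 further: cells exposed to compound for six hours; intended direction is loss of nuclei count meaning fewer cells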). The procedure, abridged:
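Cell count served as viability reporter: loss of Hoechst-stained nuclei, counted by high content imaging, marks decreased growth or survival. Exposure was 6 h in MCF-7 cells across eight concentrations, with DMSO as baseline.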

Assay [18] concerns the target Estrogen receptor (Homo sapiens) (UniProt P03372). Briefly: CCTE_Deisenroth_AIME_96WELL_LUC_Active: CCTE's 96-well Estrogen Receptor Transactivation Assay with AIME metabolic competence (ERTA luciferase; metabolism positive), Deisenroth Lab (AID 2284023; active means hit-call score of the fitted dose curve at least 0.9, where 1 is the maximum). The procedure, abridged: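 Metabolism-positive mode: induced rat hepatic S9 in alginate microspheres conditions test solutions (0.002 - 200 uM, 10 points) for 2 hours. VM7Luc4E2 ER luciferase reporter cells then exposed 24 h; positive-direction fit against 17beta-estradiol, n=4 typical.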

Inconclusive results are not listed. Active and inactive are the calls of the source. How the source made its calls, unless noted: active means hit-call score of the fitted dose curve at least 0.9, where 1 is the maximum; inactive means score below 0.9.

Nucleoli Translocation, AR (gene 367), sequence (P10275 whole entry, looked up): as above
Estrogen receptor (Homo sapiens), sequence (P03372 whole entry, looked up): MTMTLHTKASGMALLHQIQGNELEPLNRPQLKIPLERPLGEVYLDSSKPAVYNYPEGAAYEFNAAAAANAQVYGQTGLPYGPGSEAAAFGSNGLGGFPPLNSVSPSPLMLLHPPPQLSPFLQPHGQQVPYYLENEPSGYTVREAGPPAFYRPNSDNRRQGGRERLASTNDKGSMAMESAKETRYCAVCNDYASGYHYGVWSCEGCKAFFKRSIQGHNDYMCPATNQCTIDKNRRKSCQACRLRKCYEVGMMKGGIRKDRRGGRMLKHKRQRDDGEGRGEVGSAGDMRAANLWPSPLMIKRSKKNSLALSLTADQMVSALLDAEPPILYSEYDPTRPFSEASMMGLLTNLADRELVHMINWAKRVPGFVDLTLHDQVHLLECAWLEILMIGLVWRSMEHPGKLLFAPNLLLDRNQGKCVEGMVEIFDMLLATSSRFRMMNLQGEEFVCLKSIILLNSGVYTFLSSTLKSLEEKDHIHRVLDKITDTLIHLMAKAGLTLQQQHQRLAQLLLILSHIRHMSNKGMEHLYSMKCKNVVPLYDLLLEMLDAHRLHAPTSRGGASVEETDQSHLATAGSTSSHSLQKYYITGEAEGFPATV

As to `O=c1c(O)c(-c2ccc(O)cc2O)oc2cc(O)cc(O)c12`, in the assay with DIO1 (gene 1733), the AC50 – broadly, the concentration giving half of the maximal activity seen – was 9.81 µM (active).

Consider `CC(CCC(=O)O)(c1ccc(O)cc1)c1ccc(O)cc1`, for which the compound was classed as inactive in assay [1], in [2], in assay [3], in assay [4], in assay [5] and in [6]. In addition, the compound was classed as inactive in assay [7], in assay [8], in assay [9], in assay [10], in assay [11] and in [12].

With `O=C(O)c1ccc2c(c1)C(=O)OC2=O`, the compound was called inactive in assay [13], in assay [14], in assay [15] and in [16].

Turning to `CCC(C)C(=O)OC` (stereo not given), the result in assay [15], in assay [16] and in assay [17] was inactive.

As for `CC12CCC(CC1)C(C)(C)O2`, the result in assay [15] and in assay [16] was inactive.

Regarding `CC1CCC(=O)C1=O` (stereo not given), the result in assay [15] and in assay [16] was inactive.

For the compound `CCCCOCC(C)O` (stereo not given), the outcome in assay [15], in assay [16] and in assay [17] was inactive.

As for `CC(=O)CCC=C(C)C`, the outcome in assay [15], in assay [16] and in assay [17] was inactive.

With `CCCCCCCCCCCC(=O)N(C)CC(=O)O`, the compound was classed as inactive in assay [1], in assay [2], in [3] and in assay [4]. For the same compound, the AC50 in assay [5] is 2.9 µM (active); in [6], 22.8 µM (active); in assay [7] it was 20.2 µM (active); in [8] it was 57.6 nM (active); in assay [9], 613 nM (active); in assay [10], 14.6 µM (active). Further, the concentration at half-maximal activity (AC50) in assay [11] was 2.9 µM (active); in assay [12], 23.1 µM (active).

Turning to `CCOC(=O)/C=C\C(=O)OCC`, the result in [15] and in assay [16] was inactive.

With `c1ccc(Nc2cccc3ccccc23)cc1`, the AC50 was 1.08 µM (active) in assay [1]; 979 nM (active) in [2]; 1.25 µM (active) in [3]; 15 µM (active) in assay [4]; 5.6 µM (active) in assay [5]; 11.7 µM (active) in assay [6]. For the same compound, the AC50 in assay [7] is 4.86 µM (active); in [10], 1.86 µM (active); in [12], 27.8 µM (active); in [18], 17.7 µM (active). Moreover, the result in assay [8], in assay [9] and in assay [11] was inactive.

Take `CC1=CCC(C(C)C)C=C1` (stereo not given): the result in assay [15], in assay [16] and in [17] was inactive.

Turning to `Cc1noc(NS(=O)(=O)c2ccc(N)cc2)c1C`, the result in assay [15], in [16] and in [17] was inactive.

As to `CC(=O)CC(=O)Nc1ccccc1C`, the outcome in assay [15] and in [16] was inactive.

The values above are taken from PubChem BioAssay (EPA / NIEHS).
